Experimental data reported in the OligoGym collection.

Biological target: ACYP1
Test: pooled miR-30 sensor sort-seq; sequence = guide strand
Settings: shRNA
Note: reference of the scale not given here.

Sequence | sensor-assay potency score (higher = more potent)
TTAGATTTGTGTACAGTGGTAA | 0.61
TCCAACTTCAAGATGACTTTTT | -1.37
TTTTCATTGTTGAAGTTTGCTT | -0.234
TAATATTAACACACAATAGTTC | -0.41
TTTGCTTTGTCGATGTGTGATT | -0.219
TTGTCGATGTGTGATTTAGGAC | -0.517
TTCATTGTTGAAGTTTGCTTTG | -0.707
TCTTGTTTCAAGCCATTCCTGC | -0.475
TGTGTGATTTAGGACTTCCTCT | -0.445
TATTAACACACAATAGTTCTAT | 0.336
TTTCATTGTTGAAGTTTGCTTT | 0.5
TAACTTATTGACTAATGCTAAT | -1.36
ATAACTTATTGACTAATGCTAA | -0.709
TTGTGTACAGTGGTAATCCTTC | -0.227
TTCCTGCATATGACGCACCTTG | -0.872

Biological target: ACYP2
Test: as above
Settings: shRNA

Sequence | sensor-assay potency score (higher = more potent)
ATCTTCTGTATACATTCTGAAG | -1.49
TAGTAGCACGTACAGTCGCTTA | -1.19
TCATTAGAAAAGTTTGTGCGGT | -0.214
TAGTCTTAAGAACATACAGTAT | -1.07
TTGCTGGTATTCTTCACCCAGC | -1.24
TTGAGTAAAATTATTTCAGTGT | 0.361
TTTTCATTAGAAAAGTTTGTGC | -0.116
TTCATTAGAAAAGTTTGTGCGG | 0.328
TCTGTATACATTCTGAAGCAAA | -1.22
TATTCAAGCTTAGAGATGGTTT | -0.574
TTGACTTTGTCTTCTGGCCCCT | 0.0313
TTTGCTGGTATTCTTCACCCAG | -0.785
TATTCTAGTATACATAGTCTTA | -0.674
TTAGTAGCACGTACAGTCGCTT | -0.537
TTTCCTAGCTTCATCTTCTGTA | 0.952
TGGAATTGACTTTGTCTTCTGG | -0.0277
TTCATCTTCTGTATACATTCTG | 0.635
TTTAGTAGCACGTACAGTCGCT | 0.0895
TTCCTAGCTTCATCTTCTGTAT | -0.685
TTGCTTGTTGAAAACATAGTTG | -0.594
TATTTTCCTAGCTTCATCTTCT | 1.16
TACTCTGCTACTATTATTCTAG | -0.38
TTTTCCTAGCTTCATCTTCTGT | -0.817
TTCTAGTATACATAGTCTTAAG | -1.46
